Inconclusive results are not listed. Activity calls are given as the source filed them. Unless noted, calls follow the shape of the dose curve; as a rule, active = well fitted curve in the direction sought with a large enough effect; inconclusive = small, poorly fitted or top-dose-only effect, or another doubt; inactive = no such curve, though single readings can be large; an effect the other way counts as inactive or inconclusive.
What was measured:
[1] = qHTS assay for measurement of the activity of small molecule inhibitors on Zika virus induced Caspase-3 activity in human astrocytoma cells (AID 1224859);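 also: plate controls were ZIKV-infected untreated cells for no effect and uninfected cells for full effect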
How it was run: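 A cell-based luminescent caspase-3/7 assay used SNB-19 cells infected with ZIKV (2 FFU/cell) for 6 h following 1 h compound pretreatment.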

[2] = biological target: Atrial natriuretic peptide receptor 1 (Homo sapiens) (UniProt P16066); test: Natriuretic polypeptide receptor (hNpr1) antagonism - Pilot screen (AID 1347049; calls by dose curve;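 also: HEK293 cells with hNpr1 and GloSensor cGMP luciferase stimulated by 0.1 nM hNppA; agonist-evoked cGMP luminescence read 20 min after hNppA addition; series mostly up to about 58 µM; % is scaled to controls: 0 for no effect and ±100 for the full control effect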)
Atrial natriuretic peptide receptor 1 (Homo sapiens), sequence (P16066 whole entry, looked up): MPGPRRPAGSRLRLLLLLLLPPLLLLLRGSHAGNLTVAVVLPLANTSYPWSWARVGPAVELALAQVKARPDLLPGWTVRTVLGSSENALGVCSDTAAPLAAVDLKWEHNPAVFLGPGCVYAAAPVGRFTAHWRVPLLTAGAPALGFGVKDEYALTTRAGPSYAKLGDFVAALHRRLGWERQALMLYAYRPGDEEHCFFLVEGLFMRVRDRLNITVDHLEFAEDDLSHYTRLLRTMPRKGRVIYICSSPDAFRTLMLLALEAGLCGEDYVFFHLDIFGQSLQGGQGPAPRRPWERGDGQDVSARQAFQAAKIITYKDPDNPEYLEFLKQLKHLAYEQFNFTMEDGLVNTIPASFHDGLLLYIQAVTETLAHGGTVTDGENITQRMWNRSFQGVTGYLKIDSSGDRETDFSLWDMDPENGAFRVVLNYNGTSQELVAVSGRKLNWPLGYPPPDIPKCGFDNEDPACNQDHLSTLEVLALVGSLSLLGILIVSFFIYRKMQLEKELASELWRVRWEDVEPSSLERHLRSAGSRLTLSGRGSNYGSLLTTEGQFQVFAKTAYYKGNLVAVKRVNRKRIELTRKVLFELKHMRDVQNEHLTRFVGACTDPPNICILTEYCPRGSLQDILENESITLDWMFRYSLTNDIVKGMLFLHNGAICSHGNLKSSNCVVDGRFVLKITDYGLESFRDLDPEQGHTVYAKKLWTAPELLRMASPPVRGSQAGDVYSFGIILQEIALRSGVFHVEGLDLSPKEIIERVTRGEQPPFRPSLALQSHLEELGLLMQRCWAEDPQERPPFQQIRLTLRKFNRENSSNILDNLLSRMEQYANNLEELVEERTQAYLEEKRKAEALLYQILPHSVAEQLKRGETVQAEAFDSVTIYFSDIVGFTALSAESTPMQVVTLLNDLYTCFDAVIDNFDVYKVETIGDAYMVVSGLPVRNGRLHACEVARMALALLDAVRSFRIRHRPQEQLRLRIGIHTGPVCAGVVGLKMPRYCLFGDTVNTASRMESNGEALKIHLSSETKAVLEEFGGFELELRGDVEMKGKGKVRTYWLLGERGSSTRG
How it was run: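 Cells expressing receptor plus cGMP biosensor are seeded and incubated overnight at 37C, then loaded with GloSensor reagent (2% final) at room temperature for 2 h. Library compounds go on for 30 min. A pre-read precedes agonist (hNppA, 0.1 nM final) and a 20-min readout.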

[3] = biological target: Atrial natriuretic peptide receptor 2 (Homo sapiens) (UniProt P20594); test: Natriuretic polypeptide receptor (hNpr2) antagonism - Pilot subtype selectivity assay (AID 1347050; calls by dose curve; also: % is scaled to controls: 0 for no effect and ±100 for the full control effect)
Atrial natriuretic peptide receptor 2 (Homo sapiens), sequence (P20594 whole entry, looked up): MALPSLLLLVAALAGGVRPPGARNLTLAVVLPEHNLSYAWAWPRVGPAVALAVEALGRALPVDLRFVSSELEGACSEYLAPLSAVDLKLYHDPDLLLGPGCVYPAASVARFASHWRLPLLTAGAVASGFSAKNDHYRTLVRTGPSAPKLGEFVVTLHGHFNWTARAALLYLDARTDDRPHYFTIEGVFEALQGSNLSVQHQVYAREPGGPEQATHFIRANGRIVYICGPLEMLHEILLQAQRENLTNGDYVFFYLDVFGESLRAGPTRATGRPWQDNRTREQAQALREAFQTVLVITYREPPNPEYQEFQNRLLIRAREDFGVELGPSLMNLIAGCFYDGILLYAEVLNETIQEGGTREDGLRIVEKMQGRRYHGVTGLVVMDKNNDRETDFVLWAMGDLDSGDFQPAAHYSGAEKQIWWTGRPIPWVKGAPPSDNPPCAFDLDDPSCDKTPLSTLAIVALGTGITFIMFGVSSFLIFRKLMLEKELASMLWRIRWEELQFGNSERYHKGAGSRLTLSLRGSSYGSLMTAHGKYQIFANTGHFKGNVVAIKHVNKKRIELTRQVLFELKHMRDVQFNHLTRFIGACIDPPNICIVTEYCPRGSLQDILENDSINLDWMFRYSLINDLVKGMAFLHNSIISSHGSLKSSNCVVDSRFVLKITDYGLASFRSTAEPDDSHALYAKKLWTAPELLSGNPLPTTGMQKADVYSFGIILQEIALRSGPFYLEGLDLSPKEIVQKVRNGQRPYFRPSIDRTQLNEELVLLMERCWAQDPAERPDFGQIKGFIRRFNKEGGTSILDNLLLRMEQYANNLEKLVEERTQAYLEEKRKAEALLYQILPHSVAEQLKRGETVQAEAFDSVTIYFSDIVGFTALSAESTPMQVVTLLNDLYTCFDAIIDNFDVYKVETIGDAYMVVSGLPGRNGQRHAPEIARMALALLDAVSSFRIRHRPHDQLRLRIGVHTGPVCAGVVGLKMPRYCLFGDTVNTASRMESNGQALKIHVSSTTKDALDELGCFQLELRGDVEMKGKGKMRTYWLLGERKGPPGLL
How it was run: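 Read-out: GloSensor luminescence (CCD imager), baseline vs post-stimulation. HEK293 cells expressing hNpr2; compounds pre-incubated 30-50 min at ambient temperature; hNppC 1 nM final, 20 min.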

[4] = NS1 protein of Zika virus - qHTS assay to identify small molecule inhibitors in human HEK 293 cells (AID 1347053);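 also: series mostly up to about 46 µM; plate controls were infected untreated cells for no effect and uninfected cells for full effect; nearly all actives have a fitted effect of over 55% in size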
How it was run: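 In this cell-based screen, HEK 293 cultures received compound for one hour before Zika MR766 at MOI = 0.5. NS1 was quantified 24 hours later by TR-FRET, normalized to virus-free wells and infected wells.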

[5] = qHTS Assay for Identifying Gametocytocidal Compounds (AID 743244);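 also: % is scaled to controls: 0 for no effect and ±100 for the full control effect; actives lower the fluorescent signal which means gametocytes are killed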; conditions: P. falciparum 3D7 stage III-V gametocytes, alamarBlue, 72 h; max response: active compounds read low
How it was run: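 In this qHTS viability screen, late-stage 3D7 gametocytes are incubated with compound for 72 h, then with alamarBlue for 24 h; reduced resorufin fluorescence marks killing.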

[6] = Natriuretic polypeptide receptor (hNpr1) antagonism - Pilot counterscreen GloSensor control cell line (AID 1347045; calls by dose curve; also: series mostly up to about 38 µM; % is scaled to controls: 0 for no effect and ±100 for the full control effect)
How it was run: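 The SNP-driven cGMP luminescence signal (50 uM, 20 min, room temperature) was measured in GloSensor HEK293 control cells. Compounds were tested as a LOPAC titration series and preincubated for 30-50 min.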

[7] = biological target: Hexokinase-4 (Homo sapiens) + Glucokinase regulatory protein (Homo sapiens) (UniProt P35557+Q14397); test: qHTS assay for inhibitors of recombinant human GCK-GKRP interaction: HTRF assay (AID 743207);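 also: 0% = DMSO with GCK present and -100% = DMSO wells lacking GCK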
Hexokinase-4 (Homo sapiens) + Glucokinase regulatory protein (Homo sapiens), sequence (P35557 whole entry, looked up): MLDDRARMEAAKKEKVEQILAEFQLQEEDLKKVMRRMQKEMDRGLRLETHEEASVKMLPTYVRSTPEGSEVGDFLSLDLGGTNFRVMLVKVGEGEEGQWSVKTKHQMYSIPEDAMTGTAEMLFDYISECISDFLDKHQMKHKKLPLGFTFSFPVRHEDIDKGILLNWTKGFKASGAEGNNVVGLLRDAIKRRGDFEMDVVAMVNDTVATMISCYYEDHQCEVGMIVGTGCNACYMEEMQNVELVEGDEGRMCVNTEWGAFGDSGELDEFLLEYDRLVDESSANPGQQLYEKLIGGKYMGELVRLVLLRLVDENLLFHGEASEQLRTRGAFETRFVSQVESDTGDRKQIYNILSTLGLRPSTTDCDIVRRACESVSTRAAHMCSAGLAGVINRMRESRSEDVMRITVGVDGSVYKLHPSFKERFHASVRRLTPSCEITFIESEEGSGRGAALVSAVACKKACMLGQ
Hexokinase-4 (Homo sapiens) + Glucokinase regulatory protein (Homo sapiens), sequence (Q14397 whole entry, looked up): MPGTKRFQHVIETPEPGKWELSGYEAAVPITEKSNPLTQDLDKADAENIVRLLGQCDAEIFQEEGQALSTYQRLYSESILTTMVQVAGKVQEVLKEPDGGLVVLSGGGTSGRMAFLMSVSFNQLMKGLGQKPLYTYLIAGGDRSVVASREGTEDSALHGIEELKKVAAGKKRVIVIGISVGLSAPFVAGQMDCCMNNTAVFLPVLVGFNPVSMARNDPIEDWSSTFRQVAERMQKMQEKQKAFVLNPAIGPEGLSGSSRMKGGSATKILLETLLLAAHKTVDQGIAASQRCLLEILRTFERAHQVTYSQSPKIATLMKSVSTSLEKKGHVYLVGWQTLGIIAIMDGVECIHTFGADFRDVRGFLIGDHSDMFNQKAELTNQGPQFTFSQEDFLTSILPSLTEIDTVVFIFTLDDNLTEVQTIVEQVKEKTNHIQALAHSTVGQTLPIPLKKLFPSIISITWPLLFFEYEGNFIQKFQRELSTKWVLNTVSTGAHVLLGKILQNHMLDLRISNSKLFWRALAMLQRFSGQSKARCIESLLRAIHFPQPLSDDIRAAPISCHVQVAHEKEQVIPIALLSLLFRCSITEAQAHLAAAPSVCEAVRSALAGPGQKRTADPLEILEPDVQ
How it was run: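 After 60 min equilibration at room temperature with anti-FLAG XL665 and anti-GST antibodies, FRET ratio (665/615 nm, excitation 320 nm) was read. Proteins: GST-GCK and FLAG-GKRP, each 5 nM, plus 2 uM S6P, pH 7.1 buffer; GCK-free wells define minimum signal.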

[8] = qHTS assay for cell viability of the p53RE-bla HCT-116 cell line (AID 743292); also: % is scaled to controls: 0 for no effect and ±100 for the full control effect; nearly all actives have a fitted effect of over 55% in size
How it was run: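 Readout: CellTiter-Glo luminescence after 30 min RT. Treatment: compounds in DMSO, 16 h, 37 C. Cells: CellSensor p53RE-bla HCT-116, 4,000/well, preincubated 5 h.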

[9] = P-glycoprotein substrates identified in KB-8-5-11 adenocarcinoma cell line, qHTS therapeutic library screen (AID 1346987); also: series mostly up to about 44 µM; % is scaled to controls: 0 for no effect and ±100 for the full control effect; nearly all actives have a fitted effect of over 65% in size
How it was run: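 Human cervical adenocarcinoma KB-8-5-11 cells, selected in colchicine to over-express P-gp and assayed without it, were exposed for 72 h to titrated compounds. An ATP-based luminescent viability signal gave AC50.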

[10] = qHTS assay to identify small molecule inhibitors of chordoma cells - UCH-1 (AID 1259355); also: % is scaled to controls: 0 for no effect and ±100 for the full control effect; nearly all actives have a fitted effect of over 55% in size
How it was run: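 A 48hr growth-inhibition format: each drug tested at 15 concentrations together with added auranofin, camptothecin, doxorubicin, rubitecan and topotecan, with cell viability quantified as CellTiter-Glo luminescence.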

CN(N=O)c1ccc(O)c(O)c1
inactive: outcome [1] | Potency [2] | Potency [3] | outcome [4]

COc1ccc(CNC(=O)/C=C/c2ccc3[nH]cc(CCN(C)C)c3c2)cc1
inactive: max response [5] -2.88% | outcome [1] | Potency [6] | Potency [2] | Potency [3] | outcome [4]

N#C/C(=C/c1ccc(O)c(O)c1)C(N)=S
inactive: outcome [7] | max response [5] 27.1% | outcome [1] | Potency [2] | Potency [3] | outcome [4]

CCNC(=O)[C@H]1O[C@@H](n2cnc3c(N)ncnc32)[C@H](O)[C@@H]1O
inactive: outcome [7] | max response [5] -1.58% | outcome [1] | Potency [6] | Potency [2] | Potency [3] | outcome [4]

O=C(O)c1cc[c]([Hg][Cl])cc1
inactive: max response [5] 33.9% | Potency [8] | outcome [1] | Potency [6] | Potency [3]

C[Se]C[C@H](N)C(=O)O
inactive: max response [5] -6.02% | outcome [1] | Potency [6] | Potency [2] | Potency [3]

C=CCN1CC[C@]23c4c5ccc(O)c4O[C@@H]2/C(=N/N=C2\CC[C@@]4(O)C6Cc7ccc(O)c8c7[C@@]4(CCN6CC=C)[C@@H]2O8)CC[C@@]3(O)C1C5
inactive: outcome [1] | Potency [6] | Potency [2]

CCCSP(=O)(OCC)SCCC
inactive: max response [5] -10.7% | Potency [8] | outcome [1] | Potency [9] | outcome [4]

CC(C)(O)C1C2OC(=O)C1C1(O)CC3OC34C(=O)OC2C14C (stereo not drawn)
inactive: Potency [10]

CCN1C[C@@]2(COC)C3[C@@H](OC)C4[C@@H]1C3([C@@H]1C[C@]3(O)[C@H](OC(=O)c5ccccc5)[C@@H]1[C@]4(OC(C)=O)[C@@H](O)[C@@H]3OC)[C@H](OC)C[C@H]2O
inactive: outcome [7] | outcome [1] | Potency [6] | Potency [2] | Potency [3] | outcome [4]
